Source: PubChem
Rows were chosen to be rich in hits. Some 0.52% of all compounds tested hit in one or more screens of this group.
Sa helicase inh – inhibitors of S. aureus replicative helicase, primary screen, biochemical, fluorescence unwinding readout; inhibition, % (test concentration not listed); purified S. aureus helicase, fluorescence unwinding assay; AID 485395, 2010; actives 0.05% (n = 120,000); in the data active = inhibition above about 25%, passing the limit was not always enough;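 note: 0% = mean of negative control wells and 100% = mean of positive control wells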
Sa growth inh – S. aureus growth inhibition at 42 and 30 °C, primary screen, LtaS inhibitor project, RN4220, two temperatures; OD600, 20 h, 42 °C; hits give low values; relative growth, % (test concentration not listed); actives 0.53% (n = 170,000); AID 720641, 2013;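 active = relative growth at most 50% at the other temperature and 20+ points below 30 °C, or under 10% at both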
Starred values were filed as active, the others as inactive; / = no result given.

SMILES	Sa helicase inh	Sa growth inh
Oc1cc2c(cc1C(Nc1ccccn1)c1ccc3c(c1)OCO3)OCO2 (configuration not stated)	4	0.6*
O=C1OC(Nc2ccccc2C(F)(F)F)c2ccccc21 (configuration not stated)	7	81
CC(O)CN=c1cc(-c2ccccc2)oc2ccc(Cl)cc12 (configuration not stated)	39	68
CC[C@H]1OC(=O)[C@H](C)[C@@H](O[C@H]2C[C@@](C)(OC)[C@@H](O)[C@H](C)O2)[C@H](C)[C@@H](O[C@@H]2O[C@H](C)C[C@H](N(C)C)[C@H]2O)[C@](C)(O)C[C@@H](C)C(=O)[C@H](C)[C@@H](O)[C@]1(C)O	/	-0.9*
Cc1ccc(C)c(-c2nnc(NC(=O)C3CC3)o2)c1	13	67
Cc1cccc(OC(=O)c2cc(-c3ccc(C)c(C)c3)on2)c1	/	0.8*
CCN(CC)S(=O)(=O)c1cc(C(=O)Oc2ccc3c(c2)OCO3)ccc1C	13	44*
Cc1ccc(N)c(C(O)(C(F)(F)F)C(F)(F)F)c1	16	/
CC[n+]1c(C)sc2cc(SC)c(OC)cc21	10	1.8*
COC(=O)CC1OC(=O)c2ccccc21 (configuration not stated)	4	94
CC1=CC(=O)c2ccccc2C1=O	/	17
O=C(CSc1nc2c([nH]c3ccccc32)c(=O)n1-c1ccc(F)cc1)N1CCCc2ccccc21	/	106
Cc1ccc(SCC(C)CNC(=O)Nc2ccccc2)cc1 (configuration not stated)	6	81
CCOC(=O)C1=C(O)c2ccccc2C1=O	4	122
N#C[C@@H]1C[C@@](C#N)(C(=O)c2ccccc2)[C@H]2C=Cc3ccccc3N12	-2	5.3*
COc1cccc2cc(C(=O)N3CCCc4ccccc43)c(=O)oc12	8	/
Cc1ccc(CNc2ccc3c(c2)ncn3C2CCCCC2)cc1	-7	-0.5*
CC(C)Nc1ccc(Nc2ccnc3cc4ccccc4cc23)cc1	67*	-1.9*
CC(=C\c1ccccc1)/C=C1/SC(=S)N(C2CCCCC2)C1=O	8	99
CN(C)c1ccc2sc(=S)[nH]c2c1	-9	44
CO/N=C(\C(=O)N[C@@H]1C(=O)N2C(C(=O)[O-])=C(C[N+]3(C)CCCC3)CS[C@H]12)c1csc(N)n1	/	-0.5*
NC1=CC(=O)c2ccccc2C1=O	-5	0.6*
Oc1c(CN2CCCCC2)cc(Cl)c2cccnc12	13	/
O=C(Cc1cccs1)N1c2ccccc2Sc2ccccc21	5	106
CCOc1ccc(NC(=S)NCCCn2ccnc2)cc1	5	97
CCCc1c(NC(=O)Nc2ccc(F)cc2)cnn1-c1ccccc1	-4	94
